According to PubChem BioAssay (NCI):
Compounds without any hit were thinned out: in the full panel of roughly 79,000, 15% have a hit. Unmarked numbers belong to inactive results. The source made the active and inactive calls. Cut-off read from the data, not from the text of the source: active = growth inhibition above about 70%; inactive = the rest.

Assay: NCI Yeast Anticancer Drug Screen. Data for the mlh1 rad18 strain (AID 175)
Conditions: S. cerevisiae mlh1 rad18 strain growth inhibition, hits give high values
Procedure: Growth inhibition of yeast strains with defined genetic alterations is measured as a screen for potential anti-cancer activity. Selected strains with alterations in DNA damage repair or cell cycle control were exposed to compounds and growth inhibition was measured relative to vehicle treated controls. The strain used in this assay is mlh1 rad18

[1] = at 5.0 µM (retest, dose inferred, filed as 0.5)
[2] = at 50.0 µM (retest, dose inferred, filed as 5.0)

SMILES	growth inhibition [1]	growth inhibition [2]	growth inhibition (at 50.0 µM)
CCCCCCCCCCCCCCCCCCNc1nc(=O)n(C2CC(OP(=O)(O)OCC3OC(n4cc(F)c(=O)[nH]c4=O)CC3O)C(CO)O2)cc1F (configuration not stated)	34%	93% (active)	86% (active)
COC(=O)c1cnc(Cl)c([N+](=O)[O-])c1	72% (active)	98% (active)	98.5% (active)
O=C(C#Cc1ccccc1)Nc1ccccc1	-149%	-10%	38.9%
O=C(O)c1ccccc1C(=O)OC1CCc2ccccc2C1 (configuration not stated)	-4%	33%	22.7%
O=C(NOC(=O)c1ccc([N+](=O)[O-])cc1)c1ccc(Cl)cc1	14%	96% (active)	89.7% (active)
Cc1nc2sc3c(c2c(=O)o1)CCCC3	-2%	-2%	26%
CC(C)N(CCCNc1c2ccccc2nc2cccc([N+](=O)[O-])c12)C(C)C	93% (active)	98% (active)	95.9% (active)
N#CCCC1C(C#N)C2(Cl)CC1(Cl)C(Cl)=C2Cl (configuration not stated)	-3%	85% (active)	86.8% (active)
Nc1ccc2c(c1)C(=O)c1c(F)cccc1-2	-120%	-30%	84.5% (active)
O=C(CCCN1CCC(Nc2ccc(F)cc2)(c2nnnn2C2CCCCC2)CC1)c1ccc(F)cc1	-3%	41%	77.8% (active)
COc1ccc(C(=O)/C=C\c2ccc(Cl)c(Cl)c2)cc1	39%	72% (active)	63.5%
O=[N+]([O-])c1cc[n+]([O-])c(Cl)c1	1%	99% (active)	99.5% (active)
Cc1c2c(nc3ccccc13)C(=O)c1cccnc1C2=O	19%	90% (active)	84% (active)
CCCN=Cc1cc(Cc2ccc(O)c(C=NCCC)c2)ccc1O	98% (active)	99% (active)	89.3% (active)
